In PubChem BioAssay (Tox21):
Inconclusive results are not listed. The source made the active and inactive calls. Unless noted, calls come from the whole dose curve.

Key:
[1] = Nuclear factor erythroid 2-related factor 2/antioxidant responsive element (Nrf2/ARE) small molecule agonists: qHTS cell viability counter screen in human keratinocytes (AID 1919968; active = well fitted curve in the direction sought with a large enough effect in the repeat runs; an effect the other way counts as inactive or inconclusive; note: nearly all actives have a fitted effect of over 55% in size)
Procedure, shortened: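 Seed 1,500 KeratinoSens cells per well, then incubate 5 h at 37 C/5% CO2. Add compounds in DMSO and incubate 23 h. Add CellTiter-Fluor, wait 1 h and read fluorescence.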

[2] = Nuclear factor erythroid 2-related factor 2/antioxidant responsive element (Nrf2/ARE) small molecule agonists: luciferase reporter gene qHTS assay in human keratinocytes (AID 1919969); note: nearly all actives have a fitted effect of over 35% in size
[3] = biological target: Gonadotropin-releasing hormone receptor (Homo sapiens) (UniProt P30968); assay: Human gonadotropin-releasing hormone receptor (GnRHR) small molecule agonists, calcium flux assay in GnRHR-HEK293 cells (AID 1920063); note: nearly all actives have a fitted effect of over 35% in size; note: potency is the fitted concentration of half-maximal effect
Procedure, shortened: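 Cells: HEK293 stably expressing human GnRHR. Steps: overnight (18 h) culture, 1 h calcium dye loading at 37 C, compound addition, kinetic fluorescence read at 480/540 nm. Each compound tested at 15 concentrations in triplicate.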

[4] = biological target: KiSS-1 receptor (Homo sapiens) (UniProt Q969F8); assay: Human kisspeptin (KISS1R) small molecule agonists, calcium flux assay in KISS1R-HEK293 cells (AID 1920064; active = well fitted curve in the direction sought with a large enough effect in the repeat runs; an effect the other way counts as inactive or inconclusive)
Procedure, shortened: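 Cells plated and incubated 18 h; dye added, 1 h at 37 C; compounds in DMSO pinned in; signal read at 480/540 nm every second for 3 min. Each compound tested at 15 concentrations in triplicate.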

[5] = p53 small molecule agonists, cell-based qHTS assay with human liver microsomes (AID 1963577);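 note: p53 response element beta-lactamase reporter cells with liver microsomes plus NADPH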
Procedure, shortened: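 16 h, 37 C exposure of p53RE-bla cells to compounds with human liver microsomes and NADPH (0.5 mg/mL final each); detection via LiveBLAzer mixture, 2 h dark at room temperature.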

[6] = p53 small molecule agonists, cell-based qHTS assay with rat liver microsomes (AID 1963578)
Procedure, shortened: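 With rat liver microsomes and NADPH present (0.5 mg/mL final each), p53RE-bla cells are treated with compound for 16 h at 37 C. LiveBLAzer detection mixture is then applied for 2 h at room temperature in the dark.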

[7] = p53 small molecule agonists, cell-based qHTS assay with human liver microsomes: qHTS cell viability counter screen (AID 1963579); note: nearly all actives have a fitted effect of over 45% in size
Procedure, shortened: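 In this multiplexed counter screen, the reporter plates were subsequently treated with CellTiter-Glo so that cell viability, reflected by luminescence, could be recorded for p53RE-bla cells dosed 16 h with compounds under microsomal activation (HLM and NADPH).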

[8] = p53 small molecule agonists, cell-based qHTS assay with rat liver microsomes: qHTS cell viability counter screen (AID 1963580); note: nearly all actives have a fitted effect of over 45% in size; note: potency is the fitted concentration of half-maximal effect
Procedure, shortened: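 p53RE-bla HCT-116 cells were exposed 16 h at 37 C to compounds with rat liver microsomes (0.5 mg/mL) and NADPH (0.5 mg/mL). Viability was measured in the same wells as ATP content by CellTiter-Glo luminescence.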

[9] = p53 small molecule agonists, cell-based qHTS assay: qHTS cell viability counter screen (AID 1963581); note: nearly all actives have a fitted effect of over 45% in size
Procedure, shortened: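 Cells: HCT-116 with p53 response element-driven beta-lactamase. Treatment: 16 h, 37 C, compounds in DMSO. Read: CellTiter-Glo luminescence after 30 min RT.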

[10] = p53 small molecule agonists, cell-based qHTS assay (AID 1963582; active = well fitted activation curve with a large enough effect in the signal ratio in the repeat runs, not every such curve was filed as active; the % refers to the signal ratio)
Procedure, shortened: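 Quantitative HTS in p53RE-bla cells: after a 5 h settling period, compounds delivered in DMSO were left on cells for 16 h at 37 C, and reporter induction was measured as fluorescence following 2 h substrate loading.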

[11] = biological target: 5-hydroxytryptamine receptor 2A (Homo sapiens) (UniProt P28223); assay: 5-hydroxytryptamine receptor 2A (HTR2A) small molecule antagonists, cell-based qHTS assay (AID 1963586); note: nearly all actives have a fitted effect of over 45% in size
Procedure, shortened: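 Antagonist-mode intracellular calcium assay: DOI (4 nM) added after 5 min compound pre-incubation at room temperature to dye-loaded HTR2A-CHO cells. Fluorescence followed for 3 min, sampled every second.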

[12] = biological target: 5-hydroxytryptamine receptor 2A (Homo sapiens) (UniProt P28223); assay: 5-hydroxytryptamine receptor 2A (HTR2A) small molecule agonists, cell-based qHTS assay (AID 1963587); note: nearly all actives have a fitted effect of over 30% in size
Procedure, shortened: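 CHO cells stably expressing human HTR2A, plated 18 h, loaded with calcium dye 1 h at 37 C. Agonist mode: compounds added and intracellular calcium fluorescence recorded kinetically for 2 min at 1 sec intervals.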

[13] = biological target: Muscarinic acetylcholine receptor M1 (Homo sapiens) (UniProt P11229); assay: Cholinergic receptor muscarinic 1 (CHRM1) small molecule antagonists, cell-based qHTS assay (AID 1963588); note: nearly all actives have a fitted effect of over 40% in size; note: potency is the fitted concentration of half-maximal effect
Procedure, shortened: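 CHRM1-CHO calcium-flux assay, antagonist mode. Cells were seeded 18 h, dye-loaded 1 h at 37 C and given compound for 5 min at RT, then acetylcholine was added at 50nM. FDSS fluorescence was read 3 min; 15 concentrations, three runs.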

[14] = biological target: Muscarinic acetylcholine receptor M1 (Homo sapiens) (UniProt P11229); assay: Cholinergic receptor muscarinic 1 (CHRM1) small molecule agonists, cell-based qHTS assay (AID 1963589); note: nearly all actives have a fitted effect of over 35% in size
Procedure, shortened: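 Agonist-mode qHTS in CHO cells stably carrying human muscarinic M1. Intracellular calcium is tracked by fluorescence every second after compound transfer; each compound runs at 15 concentrations in three independent runs.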

[15] = cAMP Responsive Elements (CRE) small molecule agonists, cell-based qHTS assay (AID 1963590)
Procedure, shortened: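 Agonist mode qHTS in CRE-bla HEK 293T cells: compounds dosed from DMSO for 3 h at 37 C/5% CO2, followed by LiveBLAzer B/G FRET substrate for 2 h at room temperature.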

[16] = cAMP Responsive Elements (CRE) small molecule antagonists, cell-based qHTS assay (AID 1963591; active = well fitted inhibition curve with a large enough effect in the signal ratio in the repeat runs, not every such curve was filed as active; the % refers to the signal ratio)
Procedure, shortened: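 Antagonist mode: test compounds are co-incubated with the adenylyl cyclase activator NKH477 (0.25 uM final) on CRE-bla HEK293T cells for 3 h at 37 °C, followed by LiveBLAzer substrate loading.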

[17] = biological target: D(2) dopamine receptor (Homo sapiens) (UniProt P14416); assay: Dopamine D2 receptor (DRD2) small molecule agonists, cell-based qHTS assay (AID 1963594); note: nearly all actives have a fitted effect of over 35% in size
Procedure, shortened: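 HEK293 cells stably expressing human DRD2, pre-treated with PDE inhibitor Ro20-1724 (0.1 mM final) and compound 10 min at room temperature, then stimulated with NKH477 (200nM […]) for 30 min. cAMP read by HTRF (665/620 nm).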

[18] = biological target: D(2) dopamine receptor (Homo sapiens) (UniProt P14416); assay: Dopamine D2 receptor (DRD2) small molecule antagonists, cell-based qHTS assay (AID 1963595; active = well fitted inhibition curve with a large enough effect in the signal ratio in the repeat runs, with a control signal flat; the % refers to the signal ratio)
Procedure, shortened: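 Antagonist mode in DRD2-HEK293 cells: after compound addition with 0.1 mM Ro20-1724, cells received quinpirole (12 nM) and NKH477 (200 nM) for 30 min at room temperature; HTRF cAMP read after 1 h detection.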

[19] = G protein-coupled receptor (GPCR) small molecule agonists, calcium flux assay: HEK293 wild type cell line counter screen (AID 1920065)
Procedure, shortened: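 Counter-screen of the Tox21 10K library for non-specific calcium release: dye-loaded cells received compounds in DMSO and were monitored by kinetic fluorescence (480/540 nm, 3 min). Fifteen concentrations, run in triplicate.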

[20] = biological target: Beta-2 adrenergic receptor (Homo sapiens) (UniProt P07550); assay: Adrenergic beta2 receptor (ADRB2) small molecule antagonists, cell-based qHTS assay (AID 1963592); note: series mostly up to about 92 µM; nearly all actives have a fitted effect of over 50% in size
Procedure, shortened: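 Cells (CHO, stable ADRB2 overexpression) incubated 18-20hr at 37C; compounds added from DMSO; agonist mix (1nM isoproterenol, 100uM IBMX, 25uM Ro-20-1724) added; 0.5hr RT; d2-cAMP and anti-cAMP-cryptate added; 1hr RT; 665/615 nm read.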

Measured: Potency

5-hydroxytryptamine receptor 2A (Homo sapiens), sequence (P28223 whole entry, looked up): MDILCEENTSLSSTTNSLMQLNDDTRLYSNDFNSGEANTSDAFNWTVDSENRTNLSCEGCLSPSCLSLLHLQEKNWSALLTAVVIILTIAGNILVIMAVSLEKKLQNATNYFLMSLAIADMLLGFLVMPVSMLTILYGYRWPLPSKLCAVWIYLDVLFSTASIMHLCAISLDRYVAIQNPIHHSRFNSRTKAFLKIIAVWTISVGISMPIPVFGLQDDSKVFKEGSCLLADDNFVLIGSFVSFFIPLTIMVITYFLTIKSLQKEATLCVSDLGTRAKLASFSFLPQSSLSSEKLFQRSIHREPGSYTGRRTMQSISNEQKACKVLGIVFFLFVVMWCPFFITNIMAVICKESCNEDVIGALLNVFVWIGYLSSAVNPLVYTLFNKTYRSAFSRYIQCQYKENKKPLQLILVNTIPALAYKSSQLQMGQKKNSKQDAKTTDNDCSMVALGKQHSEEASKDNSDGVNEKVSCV
KiSS-1 receptor (Homo sapiens), sequence (Q969F8 whole entry, looked up): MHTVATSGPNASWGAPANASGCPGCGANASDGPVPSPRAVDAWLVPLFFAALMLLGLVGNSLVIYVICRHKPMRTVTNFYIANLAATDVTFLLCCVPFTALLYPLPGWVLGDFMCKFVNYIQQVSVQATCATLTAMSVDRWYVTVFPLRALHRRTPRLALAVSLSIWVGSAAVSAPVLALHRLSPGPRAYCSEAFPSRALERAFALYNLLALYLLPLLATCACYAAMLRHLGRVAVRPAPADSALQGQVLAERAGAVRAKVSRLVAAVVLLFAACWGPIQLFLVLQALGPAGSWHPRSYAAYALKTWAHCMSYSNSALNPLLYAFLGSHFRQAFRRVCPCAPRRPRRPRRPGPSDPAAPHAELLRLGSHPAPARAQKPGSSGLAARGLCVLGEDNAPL
D(2) dopamine receptor (Homo sapiens), sequence (P14416 whole entry, looked up): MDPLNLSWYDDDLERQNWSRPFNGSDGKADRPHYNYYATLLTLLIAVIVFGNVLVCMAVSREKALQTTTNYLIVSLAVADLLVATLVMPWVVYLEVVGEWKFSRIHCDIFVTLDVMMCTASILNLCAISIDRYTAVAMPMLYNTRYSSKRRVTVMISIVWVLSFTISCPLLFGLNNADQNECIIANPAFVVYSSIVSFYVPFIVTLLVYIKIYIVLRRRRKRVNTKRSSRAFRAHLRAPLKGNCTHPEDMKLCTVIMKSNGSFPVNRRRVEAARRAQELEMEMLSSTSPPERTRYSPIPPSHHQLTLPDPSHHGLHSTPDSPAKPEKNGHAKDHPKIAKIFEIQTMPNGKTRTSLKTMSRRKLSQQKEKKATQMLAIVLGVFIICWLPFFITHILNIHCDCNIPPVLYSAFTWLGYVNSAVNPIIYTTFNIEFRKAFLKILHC
Muscarinic acetylcholine receptor M1 (Homo sapiens), sequence (P11229 whole entry, looked up): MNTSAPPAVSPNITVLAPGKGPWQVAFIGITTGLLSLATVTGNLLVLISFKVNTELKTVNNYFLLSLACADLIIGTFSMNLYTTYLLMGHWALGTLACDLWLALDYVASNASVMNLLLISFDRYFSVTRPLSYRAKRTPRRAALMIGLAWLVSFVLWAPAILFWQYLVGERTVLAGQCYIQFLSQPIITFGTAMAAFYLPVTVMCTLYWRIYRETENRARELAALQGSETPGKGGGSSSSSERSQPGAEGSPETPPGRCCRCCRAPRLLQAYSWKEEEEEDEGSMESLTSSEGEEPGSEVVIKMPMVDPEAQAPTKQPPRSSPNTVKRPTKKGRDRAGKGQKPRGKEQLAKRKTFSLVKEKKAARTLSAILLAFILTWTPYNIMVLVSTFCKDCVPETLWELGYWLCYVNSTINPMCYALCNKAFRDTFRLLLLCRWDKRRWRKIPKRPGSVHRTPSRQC
Gonadotropin-releasing hormone receptor (Homo sapiens), sequence (P30968 whole entry, looked up): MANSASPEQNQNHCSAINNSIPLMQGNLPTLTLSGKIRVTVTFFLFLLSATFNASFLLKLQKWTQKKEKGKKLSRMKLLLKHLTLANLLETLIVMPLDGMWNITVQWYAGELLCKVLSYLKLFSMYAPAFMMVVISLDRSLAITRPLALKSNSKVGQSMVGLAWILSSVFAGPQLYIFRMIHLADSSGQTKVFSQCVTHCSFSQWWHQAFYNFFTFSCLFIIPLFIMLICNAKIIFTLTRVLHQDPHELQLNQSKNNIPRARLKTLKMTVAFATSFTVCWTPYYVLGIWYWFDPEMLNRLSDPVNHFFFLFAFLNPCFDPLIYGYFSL
Beta-2 adrenergic receptor (Homo sapiens), sequence (P07550 whole entry, looked up): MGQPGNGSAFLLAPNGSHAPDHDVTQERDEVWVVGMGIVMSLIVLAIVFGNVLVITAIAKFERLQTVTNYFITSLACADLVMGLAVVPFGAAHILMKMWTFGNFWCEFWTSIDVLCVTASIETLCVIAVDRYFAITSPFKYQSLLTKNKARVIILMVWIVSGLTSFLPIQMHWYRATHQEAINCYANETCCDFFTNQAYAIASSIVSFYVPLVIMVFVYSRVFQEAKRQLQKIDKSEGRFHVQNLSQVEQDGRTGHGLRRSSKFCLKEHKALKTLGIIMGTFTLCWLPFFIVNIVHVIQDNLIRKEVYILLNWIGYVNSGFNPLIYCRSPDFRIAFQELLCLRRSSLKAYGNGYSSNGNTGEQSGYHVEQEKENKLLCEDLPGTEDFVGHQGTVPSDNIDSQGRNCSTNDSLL

O=[N+]([O-])c1c(Cl)cc(Cl)cc1Cl
not listed: [19] | [20]
inactive: all other assays above

O=CCCc1ccccc1
not listed: [5] | [6] | [9] | [10] | [12]
inactive: all other assays above

CCN(CC)CCOc1ccc(Cc2ccccc2)cc1
not listed: [13] | [19]
inactive: all other assays above

CCC(C)CCCC(C)(C)O (stereo unspecified)
not listed: [13] | [19]
inactive: all other assays above

CC(C)=CCC/C(C)=C/C=N/O
not listed: [10] | [15] | [16] | [19]
inactive: all other assays above

Cc1ccc2oc(CN(Cc3ccccc3)C(=O)Nc3c(F)cc(F)cc3F)c(-c3ccc(Cl)cc3)c2c1
not listed: [13] | [14] | [15] | [19]
inactive: all other assays above

CCCCOCC
active: [8] 1620 nM
not listed: [17] | [18] | [19]
inactive: all other assays above

CCC(C)N(C)C(=O)c1cc2ccccc2c(-c2ccccc2Cl)n1 (stereo unspecified)
not listed: [12] | [13] | [14] | [16] | [19]
inactive: all other assays above

CC(=O)OCC[N+](C)(C)C
active: [3] 6010 nM
not listed: [13] | [14] | [15] | [16] | [18] | [19] | [20]
inactive: all other assays above

Nc1ccc(C(=O)N2CC3CC(CN(Cc4ccccc4)C3)C2)cc1
active: [13] 1830 nM
not listed: [15] | [16] | [19]
inactive: all other assays above

Cc1cc(N)c(S(=O)(=O)O)cc1Cl
not listed: [10] | [19] | [20]
inactive: all other assays above

Nc1ccc2cc(S(=O)(=O)O)ccc2c1
not listed: [10] | [18] | [19]
inactive: all other assays above

O=C1CCCC(=O)C1
not listed: [19]
inactive: all other assays above
